Bioassay records from PubChem.
Most compounds without a hit are left out; they make up all but 6.9% or so of the library.
SW480 rerep: A quantitative high throughput screen for small molecules that induce DNA re-replication in SW480 colon adenocarcinoma cells; 340,000 compounds, 1.8% hits; AID 624297, 2012; Potency, µM (doses to about 46.1 µM), without a hit: at the highest dose re-replication activation, hits mostly activators; SW480 DNA re-replication, Hoechst DNA content imaging, 48 h; note: potency is the fitted concentration of half-maximal effect; % of control where 0% means no effect; nearly all actives have a fitted effect of over 55% in size
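SW480 cells exposed to compounds for 48 hr at 37 C, 5% CO2, then Hoechst-stained 40 min. Nuclear DNA content imaged by fluorescence scanning (405 nm excitation, 500-530 nm emission); re-replication scored as increased high-intensity nuclei.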
IL-1B inflam inh: qHTS for Inhibitors of Inflammasome Signaling: IL-1-beta AlphaLISA Primary Screen; 360,000 compounds, 4.7% hits; THP-1 LPS/ATP IL-1B secretion, AlphaLISA, 16 h; hits give low values; activity change, % at 57.5 µM; in the data active = activity change below about -50%; inconclusive = mostly about -30% to -49%; note: % is set by controls: 0 for no effect and ±100 for the full control effect
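THP-1 cells pretreated 1 hr with compounds (up to 57.5 uM final), then stimulated with LPS (250 ng/mL final) plus ATP (1.25 mM final); secreted IL-1B measured by AlphaLISA after 16 hr, decreased signal indicating inhibition.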
Vif-A3F inh: qHTS for Inhibitors of Vif-A3F Interactions: qHTS | HeLa A3F-eYFP + Vif (tagged APOBEC3F with the HIV-1 protein that degrades it), YFP fluorescence increase | AID 602313, 2012 | 390,000 compounds, 0.2% hits | Potency, µM (series often up to 46.1 µM), without a hit: at the highest dose activity, negative = active; note: potency is the fitted concentration of half-maximal effect; % of control where 0% means no effect; nearly all actives have a fitted effect of over 65% in size
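Fluorescence increase (Ex 488/Em 500-530) after overnight compound treatment at 37 deg C flags inhibition of Vif-driven A3F-eYFP loss in stable HeLa A3F-eYFP/Vif cells seeded overnight beforehand.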
MCF10A rereplic: A quantitative high throughput screen for small molecules that induce DNA re-replication in MCF 10a normal breast cells; Potency, µM (series often up to 46.1 µM), for the others: top-dose activity, positive = re-replication, actives largely listed as activators; 350,000 compounds, 2.9% hits; AID 624296, 2012; MCF 10A DNA re-replication, Hoechst nuclear intensity, 48 h; note: potency is the fitted concentration of half-maximal effect; % of control where 0% means no effect; nearly all actives have a fitted effect of over 50% in size
Vif-A3G inh: qHTS for Inhibitors of Vif-A3G Interactions: qHTS. 410,000 compounds, 0.076% hits. HeLa A3G-eYFP + Vif (tagged APOBEC3G with the HIV-1 protein that degrades it), YFP fluorescence, overnight. AID 602310, 2012. DNA dC->dU-editing enzyme APOBEC-3G (Homo sapiens), Q9HC16. Potency, µM (series often up to 46.1 µM), for inactives: at the top dose activity, negative = active, hits mostly inhibitors; note: potency is the fitted concentration of half-maximal effect; % is set by controls: 0 for no effect and ±100 for the full control effect; nearly all actives have a fitted effect of over 60% in size
Target sequence (Q9HC16 whole entry, looked up): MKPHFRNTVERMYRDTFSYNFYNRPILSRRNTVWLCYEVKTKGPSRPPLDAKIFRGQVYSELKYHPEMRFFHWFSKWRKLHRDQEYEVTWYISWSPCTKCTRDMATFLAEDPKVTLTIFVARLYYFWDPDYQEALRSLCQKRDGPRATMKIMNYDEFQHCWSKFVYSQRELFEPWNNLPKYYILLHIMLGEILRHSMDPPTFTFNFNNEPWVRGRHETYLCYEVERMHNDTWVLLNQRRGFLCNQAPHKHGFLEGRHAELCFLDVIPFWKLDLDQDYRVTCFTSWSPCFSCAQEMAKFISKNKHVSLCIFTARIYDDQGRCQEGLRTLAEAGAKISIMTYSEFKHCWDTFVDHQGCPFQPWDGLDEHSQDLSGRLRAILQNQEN
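Read-out is eYFP fluorescence (Ex 488/Em 500-530) from Vif-expressing HeLa A3G-eYFP cells; more signal means A3G escaped Vif-mediated degradation. Cells plated overnight, compound pinned in, incubated overnight at 37 deg C.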
Giardia killer: Small Molecules that selectively kill Giardia lamblia: qHTS; Giardia lamblia trophozoite viability; activity change, % at 7.66 µM, hits read low; 340,000 compounds, 0.15% hits; AID 540267, 2011; in the data active = activity change below about -80%; inconclusive = between about -30% and that limit;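 note: parasites exposed to compound for two days anaerobically before the ATP read; % is set by controls: 0 for no effect and ±100 for the full control effect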
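Killing of trophozoites was scored by loss of ATP luminescence after a 48 hrs anaerobic exposure to compounds at 37 deg C, using 100 cells per well.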
* hit, by the source's call; u = inconclusive; x = not tested or not shown; [ ] = dose if it differs, or a comment. Unless noted, calls come from the whole dose curve; as a rule, active = well fitted curve in the direction sought with a large enough effect; inconclusive = small, poorly fitted or top-dose-only effect, or another doubt; inactive = no such curve, though single readings can be large; an effect the other way counts as inactive or inconclusive.

SMILES	SW480 rerep	IL-1B inflam inh	Vif-A3F inh	MCF10A rereplic	Vif-A3G inh	Giardia killer
COC(=O)C1=CN(C(C)c2ccccc2)C=C(C(=O)OC)C1c1cc(OC)c(OC)c(OC)c1 (centres undefined)	21µM*	-16	-14%	u	-9%	1
Cc1cccc(NC(=O)NC(C)CCc2ccccc2)c1 (centres undefined)	6%	-57*	3%	10%	-2%	1
CC(C(=O)Nc1ccc(F)c(Cl)c1)N1Cc2ccccc2C1=O (centres undefined)	x	x	1%	x	2%	x
CCCCC(=O)N1C/C=C\C(c2ccc(OC)cc2)N(Cc2ccc(F)cc2)C(=O)C1Cc1ccccc1 (centres undefined)	x	x	x	x	-9%	7
O=C(NCCc1ccc(F)cc1)c1cccc2c1C(=O)c1ccc(N3CCC(Cc4ccccc4)CC3)cc1S2(=O)=O	-21%[9.22 µM]	9	u	u	u	19
C/C(=N\Nc1nc2ccccc2s1)c1ccc2c(c1)OCO2	0%	12	u	-2%	-7%	-12
c1ccc(-c2nc3cc4ccccc4cc3[nH]2)nc1	-1%	-95*	-16%	9%	0%	u
Cc1ccc(SCC(CC(C)C)N2CCN(C)CCC2=O)cc1 (centres undefined)	x	x	x	x	0%	-14
CC(=O)c1cccc(NC(=O)c2c(C)nn(-c3ccc(F)cc3)c2-n2cccc2)c1	x	x	-1%	x	-1%	x
CCOc1ccc(CCn2c(-c3ccco3)nc3ccccc3c2=O)cc1OCC	u	-57*	-3%	u	-7%	12
c1cncc(-c2nc3cc4ccccc4cc3[nH]2)c1	1%	-84*	-5%	-1%	-25%	u
O=C(Nc1nc(-c2ccc(-c3ccccc3)cc2)cs1)C1CCCO1 (centres undefined)	u	u	7%	1%	3%	0
Cc1cc(NC(=O)C2CCCCC2)ncc1NC(=O)c1ccccn1	-5%	-51*	3%	2%	-2%	-8
N#C/C(=C\c1cccc([N+](=O)[O-])c1)C(=O)NCc1ccc(Cl)cc1	u	-108*	7%	u	-27%	-1
COc1ccccc1N1CCN(c2ncnc3c2oc2ccccc23)CC1	21µM*	35	-4%	3.3µM*	u	21
Cc1cc(NCCCN)nc(-c2ccccc2O)n1	u	-62*	x	u	-1%	4
O=S(Cc1ccc(Br)cc1)Cc1nnc(SCc2c(F)cccc2Cl)n1-c1ccccc1 (centres undefined)	10%	-62*	-7%	u	1%	3
CCO[C@@H]1OC(C(=O)N2CCN(Cc3ccccc3)CC2)=C[C@H](c2csc3ccccc23)[C@H]1CCCO	u	-54*	-11%	0%	-6%	14
Fc1ccc(NC(=S)NCCc2ccc(Cl)cc2)cc1	u	0	-6%	u	1%	8
O=c1oc2ccccc2c(Nc2ccc(Cl)cc2)c1[N+](=O)[O-]	5%	-24	-2%	u	-16%	11
COc1ccc(Cn2c(CNC(=O)Cc3ccc(OC)c(OC)c3)nc3cccnc32)cc1	x	x	6%	x	4%	x
Cc1cccc(Nc2nc3c(S(=O)(=O)c4ccc(Br)cc4)nnn3c3ccsc23)c1C	x	x	-6%	x	7%	x
Cn1c(Oc2ccc(Cl)cc2)nc2c1c(=O)n(Cc1ccc(F)cc1)c(=O)n2C	x	x	0%	x	4%	x
COCCn1c(C)cc(C2=NNC(=Nc3ccccc3F)SC2)c1C	5%	-16	-10%	19%	2%	-13
